Test [1] can be described thus: NCI Yeast Anticancer Drug Screen. Data for the rad50 strain (AID 155).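 Note: 0% = growth of vehicle-only cultures of the same strain.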 The conditions noted are these: S. cerevisiae rad50 strain growth inhibition, hits give high values. In a few lines: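 DNA repair mutant yeast, compound exposure, growth read-out; inhibition is taken relative to vehicle.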
The nature of test [2]: NCI Yeast Anticancer Drug Screen. Data for the mec2-1 strain (AID 157). To be noted: S. cerevisiae mec2-1 strain, hits give high values. The gist of the method:
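Growth inhibition is read against vehicle-treated controls after compound exposure of the mec2-1 yeast strain, which is defective in DNA damage repair or cell cycle control.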

Test [3] can be described thus: NCI Yeast Anticancer Drug Screen. Data for the sgs1 mgt1 strain (AID 161).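 Note: 0% = growth of cultures given vehicle only.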 The conditions noted are these: S. cerevisiae sgs1 mgt1 strain, hits give high values. The gist of the method: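 Growth of a repair-deficient yeast mutant was monitored after compound treatment and expressed as inhibition relative to vehicle-treated cultures.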
Test [4] is described as follows: NCI Yeast Anticancer Drug Screen. Data for the cln2 rad14 strain (AID 165).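 Note: 0% = growth equal to vehicle treated cultures.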 The conditions noted are these: S. cerevisiae cln2 rad14 strain, hits give high values. The gist of the method: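 Growth inhibition, relative to vehicle-treated controls, is the read-out. The test organism is a yeast strain with defined genetic alterations, cln2 rad14.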
Test [5] is described as follows: NCI Yeast Anticancer Drug Screen. Data for the bub3 strain (AID 167). To be noted: S. cerevisiae bub3 mutant strain, hits give high values. The gist of the method: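 In this screen, a yeast mutant lacking normal mitotic checkpoint function is challenged with compound. Relative growth versus vehicle gives the inhibition value.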
A short description of test [6]: NCI Yeast Anticancer Drug Screen. Data for the mlh1 rad18 strain (AID 175). The conditions noted are these: S. cerevisiae mlh1 rad18 strain growth inhibition, hits give high values. The gist of the method: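 Cells of a genetically altered yeast strain, deficient in DNA damage repair, were treated with compound. Their growth was then compared with that of vehicle-treated cultures to give inhibition.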

The mark [7] stands for this setting: at 5.0 µM (retest, dose inferred, filed as 0.5).
The mark [8] stands for this setting: at 50.0 µM (retest, dose inferred, filed as 5.0).

This is part of a sample that, as a whole, favours compounds with a hit. Of some 79,000 tested, about 15% had one in any assay. Values without a mark were called inactive. The source made the active and inactive calls. Cut-off read from the data, not from the text of the source: active = growth inhibition above about 70%; inactive = the rest.

With `[Ce+3].[Cl-].[O-]/N=C(\c1ccccc1)c1ccccn1.[O-]/N=C(\c1ccccc1)c1ccccn1.[O-]/N=C(\c1ccccc1)c1ccccn1`, the growth inhibition in test [1] (setting [7]) was 36%; in test [1] (setting [8]), 66%; in test [1] (at 50.0 µM) it was 85.5% (active); in test [2] (setting [7]), 28%; in test [2] (setting [8]), 76% (active); in test [2] (at 50.0 µM) it was 85.4% (active). Moreover, the growth inhibition in test [3] (setting [7]) was 32%; in test [3] (setting [8]), 75% (active); in test [3] (at 50.0 µM) it was 85.8% (active); in test [4] (setting [7]), 29%; in test [4] (setting [8]) it was 32%; in test [4] (at 50.0 µM), 76.7% (active). For the same compound, the growth inhibition was 41% in test [5] (setting [7]); 95% (active) in test [5] (setting [8]); 88.3% (active) in test [5] (at 50.0 µM); 39% in test [6] (setting [7]); 91% (active) in test [6] (setting [8]); 86.2% (active) in test [6] (at 50.0 µM).
Consider `O=C(/C(=C\c1ccccc1)c1ccccc1)c1ccc(Br)cc1`, for which the growth inhibition is 7% in test [1] (setting [7]); -9% in test [1] (setting [8]); 10.2% in test [1] (at 50.0 µM); 3% in test [2] (setting [7]); 4% in test [2] (setting [8]); -16.2% in test [2] (at 50.0 µM). Also, the growth inhibition in test [3] (setting [7]) is 4%; in test [3] (setting [8]) it was 5%; in test [3] (at 50.0 µM) it was 24.6%; in test [4] (setting [7]), 0%; in test [4] (setting [8]), -8%; in test [4] (at 50.0 µM), 47.1%. The growth inhibition in test [5] (setting [7]) was 1%; in test [5] (setting [8]), 9%; in test [5] (at 50.0 µM), 11.8%; in test [6] (setting [7]) it was -8%; in test [6] (setting [8]), 2%; in test [6] (at 50.0 µM) it was 17.4%.
On to `O=c1cccccc1[O-].O=c1cccccc1[O-].O=c1cccccc1[O-].[Dy+3]`, for which the growth inhibition in test [1] (setting [7]) is 19%; in test [1] (setting [8]) it was 19%; in test [1] (at 50.0 µM) it was 92.8% (active); in test [2] (setting [7]) it was 18%; in test [2] (setting [8]), 18%; in test [2] (at 50.0 µM), 92.8% (active). The growth inhibition in test [3] (setting [7]) is 14%; in test [3] (setting [8]), 14%; in test [3] (at 50.0 µM), 91.6% (active); in test [4] (setting [7]), 10%; in test [4] (setting [8]), 10%; in test [4] (at 50.0 µM), 80.2% (active). Also, the growth inhibition was 7% in test [5] (setting [7]); 7% in test [5] (setting [8]); 93.2% (active) in test [5] (at 50.0 µM); 10% in test [6] (setting [7]); 10% in test [6] (setting [8]); 92% (active) in test [6] (at 50.0 µM).
Consider `COc1ccc(C(=O)NCCN2CCN3Cc4[nH]c5ccccc5c4CC3C2)cc1` (configuration not stated), for which the growth inhibition in test [1] (setting [7]) was -1%; in test [1] (setting [8]), 3%; in test [1] (at 50.0 µM), 1.65%; in test [2] (setting [7]), -2%; in test [2] (setting [8]), -5%; in test [2] (at 50.0 µM) it was 1.85%. Also, the growth inhibition in test [3] (setting [7]) was -8%; in test [3] (setting [8]), 8%; in test [3] (at 50.0 µM), -6.4%; in test [4] (setting [7]) it was -5%; in test [4] (setting [8]), -2%; in test [4] (at 50.0 µM), -17.6%. Also, the growth inhibition in test [5] (setting [7]) is -5%; in test [5] (setting [8]), 1%; in test [5] (at 50.0 µM), -5.05%; in test [6] (setting [7]), -11%; in test [6] (setting [8]) it was -3%; in test [6] (at 50.0 µM), 11.7%.
As for `CCC[N+]1=C(/C=C/c2ccc3cccnc3c2O)C(C)(C)c2ccccc21`, the growth inhibition in test [1] (setting [7]) is 0%; in test [1] (setting [8]) it was 98% (active); in test [1] (at 50.0 µM) it was 98.8% (active); in test [2] (setting [7]), 0%; in test [2] (setting [8]), 98% (active); in test [2] (at 50.0 µM), 99% (active). Also, the growth inhibition in test [3] (setting [7]) is 10%; in test [3] (setting [8]), 98% (active); in test [3] (at 50.0 µM), 54%; in test [4] (setting [7]), -15%; in test [4] (setting [8]), 98% (active); in test [4] (at 50.0 µM), 98.9% (active). In addition, the growth inhibition in test [5] (setting [7]) was 4%; in test [5] (setting [8]) it was 98% (active); in test [5] (at 50.0 µM) it was 98.8% (active); in test [6] (setting [7]), 25%; in test [6] (setting [8]), 98% (active); in test [6] (at 50.0 µM), 97.8% (active).
On to `COc1ccc(/C=C/c2ccc3ccccc3n2)cc1OC`, for which the growth inhibition was 3% in test [1] (setting [7]); 97% (active) in test [1] (setting [8]); 93.8% (active) in test [1] (at 50.0 µM); 8% in test [2] (setting [7]); 98% (active) in test [2] (setting [8]); 97% (active) in test [2] (at 50.0 µM). Also, the growth inhibition in test [3] (setting [7]) is 3%; in test [3] (setting [8]), 93% (active); in test [3] (at 50.0 µM) it was 97.5% (active); in test [4] (setting [7]) it was 1%; in test [4] (setting [8]) it was 96% (active); in test [4] (at 50.0 µM), 83.6% (active). Besides, the growth inhibition in test [5] (setting [7]) is 10%; in test [5] (setting [8]), 98% (active); in test [5] (at 50.0 µM) it was 95.3% (active); in test [6] (setting [7]) it was -1%; in test [6] (setting [8]) it was 97% (active); in test [6] (at 50.0 µM), 95.7% (active).
In the case of `COC(=O)N/N=C(/CC1(O)C(=O)Nc2ccccc21)c1ccc(Cl)cc1Cl` (configuration not stated), the growth inhibition in test [1] (setting [7]) is 21%; in test [1] (setting [8]) it was 97% (active); in test [1] (at 50.0 µM), 97.5% (active); in test [2] (setting [7]), 10%; in test [2] (setting [8]) it was 97% (active); in test [2] (at 50.0 µM), 98.5% (active). Moreover, the growth inhibition in test [3] (setting [7]) was 32%; in test [3] (setting [8]) it was 97% (active); in test [3] (at 50.0 µM) it was 98.2% (active); in test [4] (setting [7]) it was 12%; in test [4] (setting [8]), 97% (active); in test [4] (at 50.0 µM), 92.3% (active). Also, the growth inhibition is 8% in test [5] (setting [7]); 97% (active) in test [5] (setting [8]); 96.8% (active) in test [5] (at 50.0 µM); 19% in test [6] (setting [7]); 94% (active) in test [6] (setting [8]); 97.8% (active) in test [6] (at 50.0 µM).
As to `CC12CCC(O)CC1=CCC1C2CCC2(C)/C(=C\C#N)CCC12` (configuration not stated), the growth inhibition is -6% in test [1] (setting [7]); 53% in test [1] (setting [8]); 69.2% in test [1] (at 50.0 µM); 5% in test [2] (setting [7]); 78% (active) in test [2] (setting [8]); 9.9% in test [2] (at 50.0 µM). For the same compound, the growth inhibition in test [3] (setting [7]) is 11%; in test [3] (setting [8]) it was 90% (active); in test [3] (at 50.0 µM) it was 52.3%; in test [4] (setting [7]), 2%; in test [4] (setting [8]), 81% (active); in test [4] (at 50.0 µM), -1.95%. Besides, the growth inhibition in test [5] (setting [7]) is 2%; in test [5] (setting [8]), 87% (active); in test [5] (at 50.0 µM), 31.3%; in test [6] (setting [7]) it was -8%; in test [6] (setting [8]), 97% (active); in test [6] (at 50.0 µM), 73.9% (active).
Consider `Cc1ccc2sc3ccc(N)cc3c(=O)c2c1`, for which the growth inhibition in test [1] (setting [7]) was 27%; in test [1] (setting [8]), 84% (active); in test [1] (at 50.0 µM) it was 62.6%; in test [2] (setting [7]), 24%; in test [2] (setting [8]), 74% (active); in test [2] (at 50.0 µM), 31.6%. The growth inhibition in test [3] (setting [7]) was 26%; in test [3] (setting [8]) it was 89% (active); in test [3] (at 50.0 µM) it was 60.6%; in test [4] (setting [7]), 26%; in test [4] (setting [8]), 58%; in test [4] (at 50.0 µM), 43.7%. The growth inhibition is 25% in test [5] (setting [7]); 95% (active) in test [5] (setting [8]); 66.2% in test [5] (at 50.0 µM); 27% in test [6] (setting [7]); 92% (active) in test [6] (setting [8]); 81.8% (active) in test [6] (at 50.0 µM).

These data come from PubChem BioAssay (NCI).
